Reference: PubChem BioAssay (NCI)
The panel holds about 79,000 compounds, 15% with a hit somewhere; the sample as a whole holds those more often. Values without a mark were called inactive. Active and inactive are the calls of the source. Rule as the data show it: active = growth inhibition above about 70%; inactive = the rest.

Assays:
[1] = NCI Yeast Anticancer Drug Screen. Data for the rad50 strain (AID 155);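 also: 0% = growth of vehicle-only cultures of the same strain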; conditions: S. cerevisiae rad50 strain growth inhibition, stronger effect = higher value
Procedure, shortened: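 A DNA repair-deficient yeast mutant serves as the test organism; compound-induced growth inhibition is calculated against vehicle-treated cells.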

[2] = NCI Yeast Anticancer Drug Screen. Data for the mec2-1 strain (AID 157); conditions: S. cerevisiae mec2-1 strain, stronger effect = higher value
Procedure, shortened: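 Compounds were applied to mec2-1 yeast cells. Their growth was then compared with that of vehicle-treated cultures to give growth inhibition.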

[3] = NCI Yeast Anticancer Drug Screen. Data for the sgs1 mgt1 strain (AID 161);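 also: 0% = growth of cultures given vehicle only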; conditions: S. cerevisiae sgs1 mgt1 strain, stronger effect = higher value
Procedure, shortened: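 Compounds are added to genetically altered yeast, and growth is compared with cultures given vehicle alone to give percent inhibition.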

[4] = NCI Yeast Anticancer Drug Screen. Data for the cln2 rad14 strain (AID 165);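 also: 0% = growth equal to vehicle treated cultures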; conditions: S. cerevisiae cln2 rad14 strain, stronger effect = higher value
Procedure, shortened: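 Strain: cln2 rad14 yeast, altered in cell cycle control and DNA damage repair. Read-out: growth inhibition vs vehicle.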

[5] = NCI Yeast Anticancer Drug Screen. Data for the bub3 strain (AID 167); conditions: S. cerevisiae bub3 mutant strain, stronger effect = higher value
Procedure, shortened: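 Inhibition values come from growth of compound-treated mutant yeast normalised to vehicle-treated controls.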

[6] = NCI Yeast Anticancer Drug Screen. Data for the mlh1 rad18 strain (AID 175); conditions: S. cerevisiae mlh1 rad18 strain growth inhibition, stronger effect = higher value
Procedure, shortened: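 A repair-deficient yeast strain is exposed to test compound, and growth is scored relative to vehicle-treated controls.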

[7] = at 5.0 µM (retest, dose inferred, filed as 0.5)
[8] = at 50.0 µM (retest, dose inferred, filed as 5.0)

SMILES | growth inhibition [1, 7] | growth inhibition [1, 8] | growth inhibition ([1]; at 50.0 µM) | growth inhibition [2, 7] | growth inhibition [2, 8] | growth inhibition ([2]; at 50.0 µM) | growth inhibition [3, 7] | growth inhibition [3, 8] | growth inhibition ([3]; at 50.0 µM) | growth inhibition [4, 7] [%] | growth inhibition [4, 8] | growth inhibition ([4]; at 50.0 µM) | growth inhibition [5, 7] [%] | growth inhibition [5, 8] | growth inhibition ([5]; at 50.0 µM) | growth inhibition [6, 7] | growth inhibition [6, 8] | growth inhibition ([6]; at 50.0 µM)
COc1ccc2nc3cc([N+](=O)[O-])ccc3c(NCCO)c2c1 | -24% | 77% (active) | 58.5% | -9% | 66% | 47.8% | -26% | 80% (active) | 44.6% | -6 | 89% (active) | 75.1% (active) | -18 | 30% | 49% | 4% | 82% (active) | 49.9%
O=C1c2ccccc2C(=O)N1C(=NCc1ccccc1)c1ccccc1 | 7% | 70% (active) | 64.2% | 2% | 68% | 63.4% | 4% | 42% | 64% | 3 | 64% | 5.55% | -3 | 66% | 55.2% | 4% | 78% (active) | 83.2% (active)
Oc1cccc(Oc2cccc(Oc3ccccc3)c2)c1 | 1% | 99% (active) | 99.4% (active) | 1% | 99% (active) | 99.3% (active) | -6% | 99% (active) | 99.5% (active) | -23 | 99% (active) | 99% (active) | 30 | 99% (active) | 99.4% (active) | 2% | 99% (active) | 99.3% (active)
Cc1ccc2[nH]c3cc4ccncc4cc3c2c1 | -127% | 95% (active) | 48.5% | 30% | 95% (active) | 98.6% (active) | -15% | 94% (active) | 3.7% | 35 | 96% (active) | 96.7% (active) | 47 | 96% (active) | 97.2% (active) | 40% | 95% (active) | 49.9%
CC(=O)OC1OC2C(NC(=O)OC(C)(C)C)C1CC2(OCc1ccccc1)OCc1ccccc1 (configuration not stated) | 35% | 35% | 23.6% | 25% | 25% | -24.4% | 29% | 29% | -3.2% | 8 | 8% | 9.6% | 18 | 18% | -12.8% | 28% | 28% | 9%
CCCCOc1ccc(-c2c(COC(=O)NC)c(COC(=O)NC)c(C)n2C)cc1 | 23% | 94% (active) | 85.3% (active) | 14% | 97% (active) | 89.5% (active) | 21% | 99% (active) | 90% (active) | 19 | 85% (active) | 89% (active) | 17 | 99% (active) | 87.3% (active) | 20% | 96% (active) | 88.2% (active)
CCCCCCCCCCCCNC(=O)C[n+]1cccc(C(N)=O)c1 | 3% | 88% (active) | 79% (active) | -3% | 90% (active) | 19.8% | -2% | 97% (active) | -2.6% | -6 | 67% | 36.4% | -9 | 76% (active) | 50.8% | -1% | 85% (active) | 51.4%
COC(=O)/C(Br)=C(\Br)c1ccccc1 | 6% | 13% | -11.4% | 6% | 6% | 24.1% | 14% | -6% | 36.7% | 2 | 6% | -18.6% | 0 | 21% | 52.8% | 22% | 40% | 21.7%
Nc1ccc2c(c1)[nH]c(=O)c1ccc(Cl)cc12 | -63% | 94% (active) | 98.2% (active) | -32% | 82% (active) | 90.5% (active) | -32% | 83% (active) | 93.1% (active) | -30 | 85% (active) | 92.5% (active) | -52 | 91% (active) | 78.9% (active) | -56% | 93% (active) | 97% (active)
O=C1OC(c2ccccc2)(c2ccc(-c3ccccc3O)cc2)c2ccccc21 (configuration not stated) | 87% (active) | 90% (active) | 94.2% (active) | 71% (active) | 92% (active) | 95.1% (active) | 89% (active) | 93% (active) | 93% (active) | 60 | 90% (active) | 92.9% (active) | 61 | 90% (active) | 95.1% (active) | 92% (active) | 91% (active) | 93.5% (active)
O=C(CC1C=Cc2ccccc2N1C(=O)c1ccccc1)c1ccccc1 (configuration not stated) | 1% | 85% (active) | 83% (active) | -4% | 76% (active) | 76.5% (active) | -7% | 82% (active) | 37.8% | -17 | 77% (active) | 73% (active) | 21 | 93% (active) | 86% (active) | -2% | 87% (active) | 88.5% (active)
O=C(c1ccccc1)C1N=NCC1c1ccc([N+](=O)[O-])cc1 (configuration not stated) | 2% | -21% | -3.65% | 11% | 9% | 10.1% | 1% | 47% | 18.2% | 5 | -4% | -4.4% | -5 | 5% | 84.2% (active) | 0% | -4% | 40.6%
CC(C)OP(=O)(CCCCCCCCC/C=C/c1ccc2c(c1)OCCOCCOCCOCCO2)OC(C)C | 20% | 98% (active) | 97.8% (active) | 4% | 99% (active) | 92.3% (active) | -4% | 98% (active) | 98.2% (active) | 7 | 98% (active) | 97.3% (active) | -11 | 99% (active) | 98.3% (active) | 24% | 99% (active) | 98.1% (active)
O=C(O)C(O)Cc1ccc(O)cc1 (configuration not stated) | -150% | -144% | -3.2% | -46% | -51% | 1.1% | -61% | -61% | 3.7% | -62 | -69% | 39.2% | -70 | -86% | -13.3% | -140% | -122% | -6.4%
BrC1=CC(Br)=C2N=C(C(Br)(Br)Br)N=C3N=C(C(Br)(Br)Br)N=C1N32 | 27% | 97% (active) | 99% (active) | 15% | 98% (active) | 99.5% (active) | 20% | 99% (active) | 99.8% (active) | 5 | 97% (active) | 98.2% (active) | 0 | 97% (active) | 99.2% (active) | 30% | 97% (active) | 99% (active)
O=C(O)CCCCCCCCCC[S+](CCO)CCO | -2% | 31% | 43.2% | 3% | 29% | 26.4% | 2% | 50% | 62.1% | 20 | 12% | 67.5% | 3 | 12% | 37.4% | 1% | 44% | 34.5%
COC(=O)C1C(C(=O)OC)C2(OC(c3ccc(Cl)cc3)=CC2=O)C12OC(c1ccc(Cl)cc1)=CC2=O (configuration not stated) | 2% | 74% (active) | 89.8% (active) | 12% | 99% (active) | 92% (active) | 12% | 96% (active) | 90% (active) | 4 | 63% | 89.8% (active) | -1 | 90% (active) | 92% (active) | 13% | 98% (active) | 87.2% (active)
CC1=CC(=N/O)/C=CC/1=C(\C#N)c1ccccc1 | -14% | 99% (active) | 99.2% (active) | -11% | 99% (active) | 99.4% (active) | -6% | 99% (active) | 99.4% (active) | -47 | 99% (active) | 99.3% (active) | -17 | 99% (active) | 99.4% (active) | -20% | 100% (active) | 98.7% (active)
CCCN(CCC)c1ccc(/C=C/c2ccnc3ccccc23)cc1 | 9% | 74% (active) | 91.2% (active) | -10% | 88% (active) | 92% (active) | -4% | 82% (active) | 92.7% (active) | -18 | 60% | 58% | -12 | 88% (active) | 92% (active) | -7% | 86% (active) | 89.7% (active)
